CCHFV vOTU inh: blocks the CCHF virus ovarian tumor domain protease; CCHFV vOTU protease, Pep-AMC fluorescence; inhibition, % at 11.5 µM; hit rate 0.55% among 370,000; AID 651958
FBA Mtb inh: inhibitors of M. tuberculosis fructose-bisphosphate aldolase; P9WQA3; AID 588726; inhibition, % at 1 µM; purified M. tuberculosis FBA, fluorescence read-out; hit rate 2.3% among 360,000; in the data active = inhibition above about 27%
GDH-TPI counter-1: counter-screen for M. tuberculosis FBA inhibitors: GDH-TPI coupled enzymes; inhibition, % at 4.8 µM; AID 588335; hit rate 1.2% among 360,000; GDH-TPI coupled enzyme counterscreen, NADH absorbance
RecA intein inh: blocks M. tuberculosis RecA intein splicing | P9WHJ3 | cell-free RecA intein splicing, fluorescence | inhibition, % (test concentration not listed) | hit rate 0.75% among 290,000 | AID 2221; in the data active = inhibition above about 30%
Target sequence (P9WHJ3 whole entry, looked up): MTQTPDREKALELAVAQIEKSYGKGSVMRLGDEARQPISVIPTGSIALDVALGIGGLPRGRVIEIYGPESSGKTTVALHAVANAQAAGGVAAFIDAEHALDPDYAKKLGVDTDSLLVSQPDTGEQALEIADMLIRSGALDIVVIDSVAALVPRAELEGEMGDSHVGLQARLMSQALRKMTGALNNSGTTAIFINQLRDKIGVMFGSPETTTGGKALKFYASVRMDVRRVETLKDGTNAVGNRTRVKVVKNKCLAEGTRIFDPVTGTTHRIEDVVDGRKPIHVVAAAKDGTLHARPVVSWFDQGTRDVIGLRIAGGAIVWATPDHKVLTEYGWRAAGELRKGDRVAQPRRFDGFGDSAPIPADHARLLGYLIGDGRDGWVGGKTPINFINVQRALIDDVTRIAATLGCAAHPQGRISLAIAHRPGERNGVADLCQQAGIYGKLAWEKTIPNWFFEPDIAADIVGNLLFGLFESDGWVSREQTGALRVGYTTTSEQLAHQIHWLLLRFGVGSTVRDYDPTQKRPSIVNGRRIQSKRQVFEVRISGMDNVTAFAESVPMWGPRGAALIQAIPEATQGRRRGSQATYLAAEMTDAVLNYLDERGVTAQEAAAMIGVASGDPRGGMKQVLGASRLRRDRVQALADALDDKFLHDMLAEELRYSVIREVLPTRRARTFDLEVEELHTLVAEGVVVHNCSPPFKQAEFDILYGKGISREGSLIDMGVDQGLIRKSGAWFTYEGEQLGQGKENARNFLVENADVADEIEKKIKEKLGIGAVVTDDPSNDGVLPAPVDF
Mtb FBA inh conf: confirmation of M. tuberculosis fructose-bisphosphate aldolase inhibitors; shares compounds with FBA Mtb inh; purified M. tuberculosis FBA, fluorescence read-out; inhibition, % at 1 µM; hit rate 78% among 5,600; AID 651616; in the data active = inhibition above about 27%
GDH-TPI counter-2: counter-screen for M. tuberculosis FBA inhibitors: GDH-TPI coupled enzyme inhibition; shares compounds with FBA Mtb inh; GDH-TPI coupled enzyme counterscreen, fluorescence; inhibition, % at 1 µM; hit rate 81% among 5,600; AID 652141; in the data active = inhibition above about 10%
GDH-TPI dose: GDH-TPI dose response counter-screen for Mtb FBA | shares compounds with FBA Mtb inh | GDH-TPI coupled enzyme assay, fluorescence, artifact counterscreen | IC50, µM | hit rate 79% among 170 | AID 652145; call rule not given here
Of the large screens only hits and unclear results are named; the others gave an inactive call (follow-up assays come after a bar, where shown). Rows were chosen to be rich in hits. Some 4.2% of all compounds tested hit in one or more screens of this group. Rule as the data show it, unless noted: active = inhibition above about 30%; inactive = the rest.

COc1ccccc1C(=O)NC(CCSC)C(=O)OCC(=O)N1CCCC1=O (stereo not given)	none (no result: RecA intein inh)
CN(C)NC(=O)c1cccc(Cl)c1	none
CN(C)C=Nc1ccc(Cl)c(Cl)c1	none
C=CCCN(Cc1ccccc1)S(=O)(=O)c1cc(Br)ccc1Br	none (no result: RecA intein inh)
CCCCN1C(=O)C(CC(=O)NCc2ccco2)CC(C(=O)N2CCCCCC2)=C1C (stereo not given)	none (no result: FBA Mtb inh, GDH-TPI counter-1, RecA intein inh)
CCN1C(=O)C(NC(C)=O)c2cc(OC)ccc21 (stereo not given)	none
CCCCCCCC[n+]1cccc2c3ccccc3ccc21	FBA Mtb inh 67 | Mtb FBA inh conf 65 | GDH-TPI counter-2 42
CC(C)(O)[C@H](O)Cc1cc2ccc(=O)oc2cc1O[C@@H]1O[C@H](CO)[C@@H](O)[C@H](O)[C@H]1O	none (no result: RecA intein inh)
O=[N+]([O-])c1ccc(Cl)cc1Sc1nc2ccccc2o1	none
c1ccc(Nc2nc3ccccc3[nH]2)nc1	none
CCN(C(=O)COc1ccc2ccc(=O)oc2c1)C1CCCCC1	FBA Mtb inh 35 (no result: RecA intein inh) | Mtb FBA inh conf 72 | GDH-TPI counter-2 51
O=C(COC(=O)c1ccccc1NCc1ccco1)Nc1ccc2c(c1)OCO2	FBA Mtb inh 45 | Mtb FBA inh conf 64 | GDH-TPI counter-2 50
CCN1C(=O)[C@H]2[C@@H](c3ccc(C)cc3)N3C(=O)N(c4ccc(OC)cc4)C(=O)[C@@]3(CC)[C@H]2C1=O	none
Fc1ccc(-c2csc(N3CCC(c4ccccc4)C3)n2)cc1 (stereo not given)	none
Cc1ccc(NC(=O)c2sc3nc(N4CCOCC4)c4c(c3c2N)CC(C)(C)OC4)cc1	none
CCc1cc2c3c(c(=O)oc2cc1OC)CCCC3	FBA Mtb inh 66.7 | Mtb FBA inh conf 76.8 | GDH-TPI counter-2 52.9
O=C(COc1coc(CN2CCc3ccccc3C2)cc1=O)N1CCOCC1	none
O=C(Nc1ccc(F)cc1)Nc1ccc2c(c1)CCC2	none
COc1ccc2cc(C#N)c(N3CCOCC3)nc2c1	FBA Mtb inh 37 | Mtb FBA inh conf 66 | GDH-TPI counter-2 63
COC(=O)/C=C1\S/C(=N/NC(=O)c2ccccc2)NC1=O	none
CC(C)N1CC(=O)N2CSCC2C1=O (stereo not given)	none (no result: FBA Mtb inh, GDH-TPI counter-1, RecA intein inh)
O=C1c2ccccc2NC(c2ccc(F)cc2)N1Cc1ccccc1 (stereo not given)	FBA Mtb inh 57 | Mtb FBA inh conf 79 | GDH-TPI counter-2 55
O=C(COc1ccc(F)cc1)Nc1nnc(-c2ccncc2)s1	FBA Mtb inh 47 | Mtb FBA inh conf 90 | GDH-TPI counter-2 66
Cc1cc(Cl)ccc1C(O)c1ncc(-c2ccc(F)cc2)[nH]1 (stereo not given)	none (no result: CCHFV vOTU inh, RecA intein inh)
CCN(C(=O)COC(=O)c1oc2ccc(OC)cc2c1C)C1CCCCC1	FBA Mtb inh 30 | Mtb FBA inh conf 103 | GDH-TPI counter-2 78
Cc1nc2cc3ccccc3cc2c(=O)[nH]1	FBA Mtb inh 67.3 | Mtb FBA inh conf inactive | GDH-TPI counter-2 inactive
CCN(Cc1ccc2c(c1)OCCO2)C(=O)CN1C(=O)NC2(CCCCC2)C1=O	none (no result: RecA intein inh)
COc1ccc(-c2nc3cccc(C)n3c2NCC2CCCO2)cc1O (stereo not given)	FBA Mtb inh 59 | Mtb FBA inh conf 134 | GDH-TPI counter-2 104
O=C(CCS(=O)(=O)c1ccccc1)Nc1ccc2c(c1)C(=O)NC2=O	FBA Mtb inh 50.4 | Mtb FBA inh conf active | GDH-TPI counter-2 active
O=C(NCCc1ccccc1)C1Cc2c(-c3ccc4c(c3)OCO4)ccnc2O1 (stereo not given)	FBA Mtb inh 47 (no result: RecA intein inh) | Mtb FBA inh conf 29 | GDH-TPI counter-2 36
COc1ccc(Cn2nnnc2C(CC(C)C)N2CCN(c3ccccc3)CC2)cc1 (stereo not given)	FBA Mtb inh 55 | Mtb FBA inh conf inactive | GDH-TPI counter-2 inactive | GDH-TPI dose inactive
C=CCc1c(OC)ccc2ccc(=O)oc12	FBA Mtb inh 55 | Mtb FBA inh conf 124 | GDH-TPI counter-2 105
Cc1cccc(Oc2nc3ccccn3c(=O)c2/C=C(\C#N)C(=O)NC2CCS(=O)(=O)C2)c1C (stereo not given)	FBA Mtb inh 51 | Mtb FBA inh conf 107 | GDH-TPI counter-2 80
O=C(N=C1SC2CS(=O)(=O)CC2N1CCc1ccccc1)C1CCCCC1 (stereo not given)	none
COc1ccc2cc(C(=O)C3CCCN(Cc4ccccn4)C3)ccc2c1 (stereo not given)	FBA Mtb inh 41 | Mtb FBA inh conf active | GDH-TPI counter-2 active
CCc1nc(N2CCN(C(=S)NCCCOC)CC2)c2c3c(sc2n1)CCCC3	none (no result: RecA intein inh)
Cc1nn2c(NCCCN3CCOCC3)c3c(nc2c1-c1ccccc1)CCC3	none
O=C(COc1ccc2c3c(c(=O)oc2c1)CCC3)Nc1ccc(CCO)cc1	none
Nc1ccc2c(c1)C(=O)N(CCCCCC(=O)O)C2	FBA Mtb inh 38 | Mtb FBA inh conf 121 | GDH-TPI counter-2 110
Nc1cccc2nc3ccccc3cc12	FBA Mtb inh 75 (no result: CCHFV vOTU inh) | Mtb FBA inh conf inactive | GDH-TPI counter-2 inactive
Cc1cccc(N2C(N)=C(C#N)C(C#N)(C#N)C2c2ccccc2)c1 (stereo not given)	none
Cc1cnc(C(=O)OCC(=O)Nc2ccc(Br)cc2F)cn1	none (no result: RecA intein inh)
CC(C)Cn1cc(C(=O)NCCCN2CCCC2=O)c2c3ccccc3n(C)c2c1=O	FBA Mtb inh 33.3 | Mtb FBA inh conf inactive | GDH-TPI counter-2 inactive
COC(=O)c1cc(NC(=O)CC2Oc3ccccc3NC2=O)cc(C(=O)OC)c1 (stereo not given)	FBA Mtb inh 39.5 | Mtb FBA inh conf 79.5 | GDH-TPI counter-2 68.8
Nn1cnc2cc3ccccc3cc2c1=O	none
Cc1cccc(NC(=O)C(C)SCc2nc3sc4c(c3c(=O)[nH]2)CCCC4)n1 (stereo not given)	FBA Mtb inh 31 | Mtb FBA inh conf 153 | GDH-TPI counter-2 93
CN(C(=O)COc1ccc2ccc(=O)oc2c1)C1CCS(=O)(=O)C1 (stereo not given)	FBA Mtb inh 38 | Mtb FBA inh conf 190 | GDH-TPI counter-2 147
N#C/C(=C\c1c(Oc2ccc(Cl)cc2)nc2ccccn2c1=O)C(=O)NC1CCS(=O)(=O)C1 (stereo not given)	FBA Mtb inh 86 | Mtb FBA inh conf active | GDH-TPI counter-2 182
CN(C(=O)CCc1ccccc1)c1nnc(-c2ccncc2)s1	none
CC1CCN(C(=O)c2cc(Cl)ccc2NC(=O)c2ccco2)CC1	none
Cc1c(CC(=O)O)c(=O)oc2c(C)c(OCc3c(F)cccc3Cl)ccc12	FBA Mtb inh 44 | Mtb FBA inh conf 76 | GDH-TPI counter-2 67
Cc1ccc(C2NC(=O)c3c(sc4c3CCN(C)C4)N2)s1 (stereo not given)	FBA Mtb inh 45 | Mtb FBA inh conf 69 | GDH-TPI counter-2 71
